Measured values: publication PMC7826789 (International Journal of Molecular Sciences, 2021)

Tests used:
Conditions in all cases: Compound Concentration (nM):1000
CAMK2G = tested on: CAMK2G
CAMK4 = tested on: CAMK4
CAMKK1 = tested on: CAMKK1
CAMKK2 = tested on: CAMKK2
CASK = tested on: CASK
CDC2L1 = tested on: T1, CDC2L1
T1 construct: gene CDK11B

CDC2L2 = tested on: CDC2L2
CDC2L5 = tested on: T2, CDC2L5
T2 construct: gene CDK13

CDK11 = tested on: T3, CDK11
T3 construct: gene CDK19

CDK2 = tested on: CDK2
CDK3 = tested on: CDK3
CDK4-cyclinD1 = tested on: CDK4-cyclinD1
CDK4-cyclinD3 = tested on: CDK4-cyclinD3
CDK4 = tested on: CDK4
CDK5 = tested on: CDK5
CDK7 = tested on: CDK7
CDK8 = tested on: CDK8
CDK9 = tested on: CDK9
CDKL1 = tested on: CDKL1
CDKL2 = tested on: CDKL2
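Further: KINOMEscan scanMAX binding as percent activity remaining versus control; lower means stronger binding.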

Structure (SMILES) | Percent Control (CAMK2G) [%] | Percent Control (CAMK4) [%] | Percent Control (CAMKK1) [%] | Percent Control (CAMKK2) [%] | Percent Control (CASK) [%] | Percent Control (CDC2L1) [%] | Percent Control (CDC2L2) [%] | Percent Control (CDC2L5) [%] | Percent Control (CDK11) [%] | Percent Control (CDK2) [%] | Percent Control (CDK3) [%] | Percent Control (CDK4-cyclinD1) [%] | Percent Control (CDK4-cyclinD3) [%] | Percent Control (CDK4) [%] | Percent Control (CDK5) [%] | Percent Control (CDK7) [%] | Percent Control (CDK8) [%] | Percent Control (CDK9) [%] | Percent Control (CDKL1) [%] | Percent Control (CDKL2) [%]
Cl.c1ccc(Cc2nc3ccc(Nc4ncnc5ccccc45)cc3[nH]2)cc1 [GR269666A] | 100 | 100 | 100 | 100 | 100 | 100 | 100 | 100 | 100 | 100 | 100 | 93 | 100 | 93 | 100 | 100 | 88 | 100 | 100 | 100
COc1cc(C)c(N(C)C(=O)CN(C)C)cc1Nc1nc(Nc2cccc(F)c2C(N)=O)c2cc[nH]c2n1 [GSK2219385] | 98 | 80 | 97 | 94 | 100 | 100 | 100 | 50 | 92 | 100 | 92 | 89 | 100 | 90 | 100 | 73 | 100 | 100 | 79 | 100
NS(=O)(=O)c1ccc(N/N=C2\C(=O)Nc3ccc(C(=O)NCc4ccncc4)cc32)cc1 [GW300657X] | 82 | 100 | 45 | 65 | 78 | 100 | 82 | 24 | 100 | 39 | 66 | 13 | 12 | 84 | 77 | 13 | 75 | 100 | 46 | 99
Cl.O=S1CCN(Cc2ccc(-c3ccc4ncnc(Nc5ccc(OCc6ccccc6)c(F)c5)c4c3)o2)CC1 [GW576924A] | 100 | 100 | 100 | 100 | 100 | 100 | 100 | 100 | 100 | 100 | 100 | 100 | 100 | 100 | 100 | 100 | 86 | 100 | 100 | 100
COC(=O)Nc1nc2ccc(Oc3ccc(NC(=O)Nc4cc(C(F)(F)F)ccc4F)cc3)cc2s1.Cl [GW693917A] | 100 | 100 | 100 | 100 | 93 | 98 | 78 | 19 | 5.3 | 65 | 100 | 96 | 90 | 100 | 100 | 9.3 | 20 | 86 | 73 | 0
Cc1cc(O)cc(C)c1/C=C/c1cncc(C(N)=O)c1 [GW435821X] | 100 | 100 | 100 | 100 | 77 | 100 | 97 | 100 | 100 | 100 | 100 | 97 | 100 | 100 | 100 | 100 | 72 | 100 | 100 | 100
CN1CCN(C(=O)c2ccc(NC(=O)Nc3ccc(N(C)c4ccnc(Nc5ccc(CS(C)(=O)=O)cc5)n4)cc3)cc2)CC1.Cl [GW830263A] | 100 | 100 | 28 | 100 | 85 | 67 | 51 | 13 | 100 | 87 | 100 | 77 | 89 | 83 | 91 | 61 | 85 | 69 | 73 | 1.7
COc1cc(/C=N/Nc2ncnc3[nH]ncc23)ccc1O [GW578748X] | 100 | 100 | 96 | 88 | 63 | 100 | 100 | 100 | 100 | 100 | 100 | 79 | 100 | 92 | 84 | 70 | 83 | 100 | 52 | 100
COc1ccc2[nH]c3c4[nH]c5ccc(OC)cc5c4c4c(c3c2c1)C(=O)NC4=O [GW296115X] | 80 | 98 | 78 | 74 | 100 | 90 | 91 | 100 | 100 | 93 | 100 | 82 | 74 | 100 | 75 | 56 | 87 | 58 | 75 | 92
Cl.O=C(Nc1ccc(Oc2ccc3[nH]c(NC(=O)c4ccco4)nc3c2)cc1)Nc1cc(C(F)(F)F)ccc1F [GW683134A] | 100 | 90 | 100 | 100 | 100 | 100 | 100 | 95 | 13 | 96 | 100 | 100 | 100 | 100 | 100 | 12 | 100 | 100 | 77 | 6.5
